“And” between values parts separate entries of the source, which are not always exact repeats. Equal values may be shown once. Records with an inconclusive call do not appear. Unmarked numbers belong to inactive results. The source made the active and inactive calls. The call rests on the fitted dose curve; in most records, active means well fitted cell-killing curve with a large enough effect in the repeat runs; inconclusive means weak or mixed curves, or effect the other way; inactive means flat fitted curve, though single readings scatter.
experiment: qHTS assay to identify small molecule agonists of the androgen receptor (AR) signaling pathway in the presence of an antagonist - cell viability counter screen (AID 1259379); conditions: MDA-kb2 viability, CellTiter-Fluor, 16 h; series mostly up to 92.4 µM; activity change, negative = cytotoxicity: at the top concentration; further: nearly all actives have a fitted effect of over 25% in size
Excerpt: National Center for Advancing Translational Sciences [NCATS]
NIH Chemical Genomics Center [NCGC]
U.S. Environmental Protection Agency [EPA]
National Institutes of Environmental Health Sciences [NIEHS]
National Toxicology Program [NTP]
U.S. Food and Drug Administration [FDA]
Androgen receptor (AR) is an important member of nuclear receptor family. Its signaling plays a critical role in AR-dependent prostate cancer and other androgen related diseases. Considerable attention has been given in the past decades to develop methods to study and screen for the environmental chemicals that have the potential to interfere with metabolic homeostasis, reproduction, developmental and behavioral functions. Therefore AR binding assay for screening against androgen agonists and antagonists can be used to identify potential endocrine disruptors.
MDA-kb2 cells (from ATCC, deposited by Wilson et al.) are human breast carcinoma cells that were stably transfected with a luciferase reporter gene under control of the MMTV promoter that contains response elements for both androgen receptor (AR) and glucocorticoid receptor (GR). This particular screening for measuring luciferase reporter gene activity using MDA-kb2 cells against Tox21 10K library compounds is a confirmation study on agonist mode screening in the presence of AR-antagonist compound (Nilutamide) at 3.0uM final concentration. The cytotoxicity of the compounds was tested in parallel by measuring the cell viability using CellTiter-Fluor assay system (Promega, Madison, WI) in the same wells.
Tox21 Assay Protocol Summary:
MDA-kb2 cells (cells cultured without CO2) were dispensed at 3,000 cells/well in 4uL of culture medium into white wall/solid-bottom 1536-well plates (Corning Life Sciences, Corning, NY) using a Multidrop Combi (Thermo Fisher Scientific Inc., Waltham, MA) dispenser. The assay plates were incubated at 37C and 0% CO2 for 5hr. One uL of 3.0uM (final concentration) Nilutamide or assay buffer was added using two separate tips of Flying Reagent Dispenser (FRD, Aurora Discovery, San Diego, CA). Then 23nL of compounds dissolved in DMSO at 15 concentrations and positive controls were transferred to the assay plates using a Pintool station (Wako, San Diego, CA). The assay plates were incubated at 37C and 0% CO2 for 16 hr. After 15hr incubation at 37C, 1uL/well CellTiter-Fluor reagent (Promega Corporation) was added to each well of the assay plates using FRD. After 1hr incubation at 37C and 0% CO2, the fluorescence signal was measured using a ViewLux plate reader (PerkinElmer, Shelton, CT).
On the % scale 0 is the no-effect control and ±100 the full control effect; potency means the concentration at half of the fitted maximal effect.

Compound | activity change, negative = cytotoxicity | Potency
COc1ccc(-c2coc3cc(O)ccc3c2=O)cc1 | 1.58% | 
OC/C=C/CO | -0.462% | 
OC1CCCc2ccccc21 (stereo not given) | -1.09% | 
CC[N+](CC)(CC)CCOc1ccc(/C=C/c2ccccc2)cc1 |  | 9.44 µM (active)
CC(C)(C)C1CCC(=O)CC1 | 3.29% | 
O[C@@H]([C@H](O)[C@H](O)CBr)[C@H](O)CBr | -0.0757% | 
O=C(O)c1cc(O)c2ccccc2c1O |  | 54.5 µM (active)
C=C(C)c1cccc(C(=C)C)c1 | -1.2% | 
C#Cc1ccc(-c2ccccc2F)cc1 | -5.84% [at 42.5 µM] | 
O=C(Oc1ccccc1)Oc1ccccc1 | 3% | 
NC(=O)c1cccc([N+](=O)[O-])c1 | -0.754% | 
Oc1c(I)cc(Cl)c2cccnc12 |  | 48.5 µM (active)
COc1cccc2c1C(=O)c1c(O)c3c(c(O)c1C2=O)C[C@@](O)(C(C)=O)C[C@@H]3O[C@H]1C[C@H](N)[C@H](O)[C@H](C)O1 |  | 30.8 µM (active) and 11.9 µM (active)
Cc1ccc(C(C)C)cc2c(C)ccc1-2 | 3.61% [at 42.5 µM] | 
Nc1ccc(NCCO)c([N+](=O)[O-])c1 |  | 48.6 µM (active)
S=C([S-])NCCNC(=S)[S-].S=C([S-])NCCNC(=S)[S-].[Mn+2].[Zn+2] | -0.352% [at 42.5 µM] | 
O=C(/C=C/c1ccccc1)OC/C=C/c1ccccc1 | 2.37% | 
CC(C)=CCNc1ncnc2c1ncn2[C@@H]1O[C@H](CO)[C@@H](O)[C@H]1O | -4.13% [at 42.5 µM] | 
O=C(O)CN(CCN(CC(=O)O)CC(=O)O)CC(=O)O | -0.833% [at 3.27 µM] | 
Cc1ccc(-c2ccccc2)cc1 | 2.04% | 

Compound | activity change, negative = cytotoxicity | Potency
CCN(CC)c1ccc2c(-c3ccc(S(=O)(=O)O)cc3S(=O)(=O)[O-])c3ccc(=[N+](CC)CC)cc-3oc2c1 |  | 12.6 µM (active)
C[Si](Cl)(c1ccccc1)c1ccccc1 | 1.12% | 
Cc1c(C)c2c(c(C)c1OC(=O)c1cccnc1)CC[C@@](C)(CCC[C@H](C)CCC[C@H](C)CCCC(C)C)O2 | 0.289% [at 42.5 µM] | 
Cc1cc(C(C)(C)C)c(O)c(C)c1Cn1c(=O)n(Cc2c(C)cc(C(C)(C)C)c(O)c2C)c(=O)n(Cc2c(C)cc(C(C)(C)C)c(O)c2C)c1=O | -8.92% | 
CC1(C)[C@@H](O)CC[C@]2(C)[C@H]3C(=O)C=C4[C@@H]5C[C@@](C)(C(=O)O)CC[C@]5(C)CC[C@@]4(C)[C@]3(C)CC[C@@H]12 | -2.58% | 
CCC(C)[O-].CCC(C)[O-].CCOC(=O)/C=C(/C)[O-].[Al+3] | 0.392% | 
CC(C)OC(=O)C(O)(CC(=O)O)CC(=O)O | -0.981% | 
O=C(O)[C@H](O)[C@@H](O)[C@H](O[C@@H]1O[C@H](CO)[C@H](O)[C@H](O)[C@H]1O)[C@H](O)CO | -0.647% [at 42.5 µM] | 
CCCCCCOC(=O)C(C)CC (stereo not given) | 1.34% | 
CCCNCCC | 2.24% | 
CC(C)(C)c1ccc(C(O)CCCN2CCC(C(O)(c3ccccc3)c3ccccc3)CC2)cc1 (stereo not given) |  | 23.7 µM (active)
c1ccsc1 | -1.71% | 
CCC(CC)(CC(=O)Nc1cccc(/C=C/c2nc(C3CCC3)cs2)c1)C(=O)O | -0.151% [at 42.5 µM] | 
O=c1[nH]c(=O)n([C@H]2C[C@H](O)[C@@H](CO)O2)cc1F | 0.976% [at 42.5 µM] | 
COC(=O)c1ccccc1C | 0.124% | 
O=C1NC(=O)[C@@H]2CC=CC[C@H]12 | -3.13% | 
CCCC[P+](C)(CCCC)CCCC | 0.0729% | 
O=C(O)Cc1ccc2c(c1)C(=O)c1ccccc1CO2 | 4.47% [at 42.5 µM] | 
ClCCl | 2.65% | 
Cc1cccc(C)c1NC(=O)c1ccc(N)cc1 | 4.08% [at 42.5 µM] | 

Reference: PubChem BioAssay (Tox21)
